Experimental findings from PubChem BioAssay AID1851 (National Center for Advancing Translational Sciences (NCATS), 2009) are described below.

SMILES strings stand for the structures. Hit rate of the full screen: of about 16,000 compounds, about 5,800 (36%) were called active. Roughly 23% stayed inconclusive and do not appear here. Calls come from the whole dose curve; as a rule, active = well fitted curve in the direction sought with a large enough effect; inconclusive = small, poorly fitted or top-dose-only effect, or effect the other way; inactive = no such curve, though single readings can be large or run the other way. The list shows a part of the results.
% is set by controls: 0 for no effect and ±100 for the full control effect.

The target in this assay is Cytochrome P450 2C19 (Homo sapiens) (UniProt P33261). Description: Cytochrome panel assay with activity outcomes. As to conditions: recombinant CYP, pro-luciferin dealkylation, luminescence, p450-cyp2c19; series mostly up to 57.1 µM.
Sequence of Cytochrome P450 2C19 (Homo sapiens) (P33261 whole entry, looked up): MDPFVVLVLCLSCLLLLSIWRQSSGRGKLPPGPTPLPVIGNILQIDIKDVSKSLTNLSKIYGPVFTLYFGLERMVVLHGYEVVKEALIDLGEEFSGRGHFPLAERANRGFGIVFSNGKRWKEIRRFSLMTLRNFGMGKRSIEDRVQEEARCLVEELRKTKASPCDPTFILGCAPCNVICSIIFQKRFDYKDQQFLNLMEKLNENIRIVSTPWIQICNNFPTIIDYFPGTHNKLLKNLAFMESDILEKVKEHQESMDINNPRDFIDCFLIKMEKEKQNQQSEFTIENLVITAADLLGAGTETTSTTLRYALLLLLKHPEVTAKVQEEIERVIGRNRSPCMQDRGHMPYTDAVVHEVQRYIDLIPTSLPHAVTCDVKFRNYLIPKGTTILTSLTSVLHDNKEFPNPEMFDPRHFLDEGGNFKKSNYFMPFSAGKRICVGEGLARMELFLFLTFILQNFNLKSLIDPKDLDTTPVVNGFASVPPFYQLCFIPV
The AC50 is the midpoint of the concentration-response curve, whichever way the signal moves. Turning to `CCN(CC)CCNC(=O)c1ccc(Cl)c(S(=O)(=O)Nc2ccccc2OC)c1`, the AC50 entry is “inactive”.
Still for that read-out and setting: for `OCCN(Cc1ccccc1)Cc1cccc(Cl)c1Cl` the value was 282 nM (active); for `CN(C)c1ccc(-c2nc(NCCc3cnc[nH]3)c3ccccc3n2)cc1`, 1580 nM (active).
The same measure, in the same setting: in the case of `COCCNc1nc(-c2ccc(N(C)C)cc2)nc2ccccc12` it was 15800 nM (active); in that of `Cc1cccc(C)c1OC[C@H](C)N`, “inactive”; in that of `COc1ncc2nc(-c3cn(C)c4ccccc34)c(=O)n(-c3ccccc3)c2n1`, “inactive”.
Same read-out and setting: in the case of `CN(C)C(=O)c1ccc(-c2ccc3ncnc(N(C)C)c3c2)cc1` it was “inactive”; in that of `COc1ccc(CNc2nc(-c3ccc4c(c3)OCO4)nc3ccccc23)c(OC)c1`, 7940 nM (active); in that of `CCC(C)NC(=O)C1c2cc(OC)c(OC)cc2C(=O)N(C)C1c1cccs1` (stereo not drawn), “inactive”.
`Cc1ccc2[nH]c(=O)c(NC(N)=S)nc2c1`: the AC50 is 20000 nM (active).
For `Nc1nc2c(ncn2[C@@H]2C=C[C@@H](CO)C2)c(=O)[nH]1`, the activity, negative = inhibition was -3.48% [at 11.4 µM] (inactive).
Same read-out and setting: for `O=C1[C@@H]2[C@@H](C(=O)N1c1ccc(OCc3ccccc3)cc1)[C@@H]1c3ccccc3[C@@H]2[n+]2ccccc21` the value was -10.9% [at 11.4 µM] (inactive).
On to `COc1ccccc1CNc1nc(-c2ccc3c(c2)OCO3)nc2ccccc12`, for which the AC50 was 3160 nM (active).
On to `CCn1c(-c2ccccc2Cl)nn(CC(=O)Nc2ccccc2OC)c1=S`, for which the AC50 is 891 nM (active).
On the same count and under the same terms, in the case of `COc1ccccc1CCn1c(=O)c(-c2ccc(Cl)cc2)nc2cncnc21` it was 398 nM (active).
Turning to `O=C(CN1C(=O)c2ccccc2C1=O)NCC(=O)OCC(=O)c1ccc(Br)cc1`, the AC50 entry is “inactive”.
Take `CN1CCCN(C)C1c1cc([N+](=O)[O-])ccc1O`: the activity, negative = inhibition is -15% [at 11.4 µM] (inactive).
`CC(=O)Nc1ccnc(-c2cccnc2)n1`: the AC50 entry is “inactive”.
For `CCN(C(=O)c1cnc(N2CCN(c3ncccn3)CC2)c2ccccc12)c1cccc(Cl)c1`, the AC50 was 251 nM (active).
Consider `COc1ccc(C(=O)Nc2cc(OC)cc(OC)c2)cc1`, for which the AC50 was 2510 nM (active).
Consider `Clc1ccccc1-c1nccc(-n2ccnc2)n1`, for which the AC50 is 2510 nM (active).
Still for that read-out and setting: in the case of `COc1ccccc1CNc1cc(-c2ccc(C(=O)N(C)C)cc2)ncn1` it was “inactive”; in that of `COc1ccccc1CCn1c(=O)c(-c2cccs2)nc2cncnc21`, 2000 nM (active).
As to `C=CC[C@@H]1C=C[C@H](O/N=C(\C)CCN2CCCc3nc(C)c(C)cc32)[C@H](CO)O1`, the activity, negative = inhibition is 29.1% [at 11.4 µM] (inactive).
Regarding `O=C(C[n+]1cccc(NC(=O)c2ccccc2)c1)c1ccc(NC(=O)c2ccccc2)cc1`, the concentration at half-maximal activity (AC50) was 39800 nM (active).
With `COc1ccc(CNc2nc(-c3c(C)noc3C)nc3ccccc23)c(OC)c1`, the AC50 is 3160 nM (active).
On the same count and under the same terms, in the case of `CCNc1ncc2nc(C)c(=O)n(CCC#N)c2n1` it was “inactive”.
The same measure, in the same setting: for `CN1CCN(CCCNC(=O)c2ccc(CSCc3cccc(Cl)c3)o2)CC1` the value was “inactive”; for `CCS(=O)(=O)N1CCCC(C(=O)NCCCOC(C)C)C1` (stereo not drawn), “inactive”; for `O=C(/C=C\c1ccc(O)c(O)c1)O[C@@H]1C[C@](O)(C(=O)O)C[C@@H](O)[C@@H]1O`, “inactive”.
For the compound `O=C(CSCc1ccc(Cl)cc1)Nc1nccs1`, the AC50 is 2510 nM (active).
Still for that read-out and setting: for `NCCCCCCCCCCNS(=O)(=O)c1cccc2c(Cl)cccc12` the value was 79.4 nM (active).
Still for that read-out and setting: for `Cn1cc[nH]c1=S` the value was “inactive”; for `CCNc1ncc2ncc(=O)n(CCc3ccccc3)c2n1`, 631 nM (active); for `Cc1nc2c(C(=O)NCc3ccc4c(c3)OCO4)c[nH]n2c(=O)c1Cc1ccccc1F`, 14100 nM (active).
On the same count and under the same terms, for `Cc1ccc(NC(=S)Nc2ccc(Br)cc2)cc1` the value was 562 nM (active).
Turning to `COc1ccc(C(=O)N2CCC3(CCCN(Cc4ccncc4)C3)CC2)cc1`, the AC50 entry was “inactive”.
The same measure, in the same setting: for `Oc1ccc(Cl)cc1Cc1cc(Cl)cc(Cc2cc(Cl)ccc2O)c1O` the value was 1260 nM (active).
On the same count and under the same terms, in the case of `COc1ccccc1CCn1c(=O)c(CCc2ccccc2)nc2cncnc21` it was 3160 nM (active).
On to `Cc1ccccc1-c1nc(-n2ccnc2)c2ccccc2n1`, for which the AC50 was 5010 nM (active).
As to `COc1ccccc1CNc1nc(-c2ccc(N(C)C)cc2)nc2ccccc12`, the AC50 was 10000 nM (active).
On the same count and under the same terms, for `COc1ccc(CNc2nc(-c3ccc(C(=O)N(C)C)cc3)nc3ccccc23)c(OC)c1` the value was 15800 nM (active); for `O=C(c1cc(C(F)(F)F)cc(C(F)(F)F)c1)N1CCC2(CCN(Cc3nccs3)CC2)CC1`, “inactive”.
Take `C=C(C)C1Cc2nc(N)nc(C)c2C1` (stereo not drawn): the AC50 result was “inactive”.
Same read-out and setting: for `COCCN(C(=O)Nc1ccc(OC)cc1OC)C1CCN(C(C)=O)CC1` the value was “inactive”; for `CC(=O)N(C[C@@H](C)C(=O)O)c1c(I)cc(I)c(N)c1I`, “inactive”.
For `Nc1ccccc1N=Nc1c(S(=O)(=O)O)cc2cc(S(=O)(=O)O)cc(O)c2c1O`, the activity, negative = inhibition was -13.7% [at 11.4 µM] (inactive).
The same measure, in the same setting: for `O=C1C2[C@@H](c3ccccc3)N[C@@H](c3ccccc3)C1[C@H](c1ccccc1)N[C@H]2c1ccccc1` the value was -2.21% [at 11.4 µM] (inactive).
Consider `CN1CC(c2ccccc2)C2(COc3ccccc3C2=O)C12C(=O)Nc1ccccc12` (stereo not drawn), for which the AC50 is 1120 nM (active).
The same measure, in the same setting: in the case of `Cn1cccc1C(=O)N1CCC2(CC1)CN(C(=O)Nc1ccccc1)C2` it was “inactive”; in that of `CC[C@H]1C(=O)OC[C@H]1Cc1cncn1C`, “inactive”; in that of `O=c1c2ccccc2nc(SCc2ccccc2Cl)n1Cc1ccccc1`, 2820 nM (active).
Still for that read-out and setting: in the case of `COc1ccc(-c2csc(NC(=O)CCn3cnc4ccccc4c3=O)n2)cc1OC` it was 2820 nM (active); in that of `COc1cc(-c2nnc(COC(=O)c3c4c(nc5ccccc35)CCCC4)o2)cc(OC)c1OC`, 1780 nM (active).
Take `O=C(CSc1nc2ccccc2c(=O)n1CCCC(=O)N1CCCC1)NCc1ccco1`: the AC50 was 4470 nM (active).
In the case of `COc1ccc2c(=O)cc(-c3ccncc3)oc2c1OC`, the AC50 was 1580 nM (active).
Turning to `O=C(NCCCn1ccnc1)Nc1ccc(Cl)cc1`, the AC50 was 56.2 nM (active).
Turning to `CO[C@@H](NC(N)=O)C(=O)O`, the activity, negative = inhibition was 20.6% [at 11.4 µM] (inactive).
Take `COc1ccc(O[C@H]2C=C[C@@H](c3ccccc3)O[C@H]2CO/N=C2/c3cc(OC)ccc3O[C@@H](c3cccc(OC)c3)[C@H]2O)cc1`: the AC50 was 501 nM (active).
For `N[C@@H](Cc1c[nH]c2ccc([N+](=O)[O-])cc12)C(=O)O`, the activity, negative = inhibition was 34.9% [at 11.4 µM] (inactive).
Consider `Nc1cc(Cl)ccc1Oc1ccc(Cl)cc1`, for which the AC50 was 562 nM (active).
In the case of `CCCCNC(=O)[C@@H]1Cc2ccccc2N1C(=O)[C@H](N)CC`, the AC50 result was “inactive”.
Regarding `CNc1nc(-c2cccc(NS(C)(=O)=O)c2)nc2ccccc12`, the AC50 result was “inactive”.
On the same count and under the same terms, in the case of `CO[C@]1(NC(=O)CSCC#N)C(=O)N2C(C(=O)O)=C(CSc3nnnn3C)CS[C@H]21` it was “inactive”; in that of `O=C(CCN1CCc2ccccc2C1)Nc1ccc(F)cc1`, 7940 nM (active); in that of `COc1ccc(OC)c(S(=O)(=O)N2CCC(C(=O)NCCc3ccccc3)CC2)c1`, “inactive”.
Same read-out and setting: in the case of `CCn1c(-c2ccccc2Cl)nn(CC(=O)Nc2cc(Cl)ccc2Cl)c1=S` it was 1780 nM (active); in that of `Cc1cc(N2CCOCC2)ccc1/C=C1\SC(=O)N(C(C)C)C1=O`, 10000 nM (active).
Same read-out and setting: in the case of `COc1ccc(-c2nc3cnc(OC)nc3n(C)c2=O)cc1` it was “inactive”; in that of `O=C(NC1CCCC1)c1cccnc1N1CCCCCC1`, 8910 nM (active); in that of `Cn1cc(-c2nc3cnc(Oc4cccc(Cl)c4)nc3n(CCC#N)c2=O)c2ccccc21`, “inactive”.
On to `O[C@]1(c2ccccc2)c2ccccc2NC2=NCCN21`, for which the activity, negative = inhibition was 36.2% [at 11.4 µM] (inactive).
Regarding `O=C1C(Cl)=C(Sc2nnc3c4ccccc4c4ccccc4c3n2)C(=O)c2ccccc21`, the AC50 is 1580 nM (active).
In the case of `Oc1ccc(Br)cc1CNn1cnnc1`, the AC50 result is “inactive”.
Same read-out and setting: for `O=C(c1ccc(N2CCCCC2)c([N+](=O)[O-])c1)N(Cc1ccccc1)c1ccccn1` the value was 14100 nM (active).
In the case of `CCC(=O)NC(Nc1sc2c(c1C(=O)OC)CCCC2)(C(F)(F)F)C(F)(F)F`, the AC50 was 3980 nM (active).
On the same count and under the same terms, in the case of `O=C(O)[C@@H](O)[C@@H](O)[C@@H](O[C@H]1O[C@@H](CO)[C@@H](O)[C@@H](O)[C@@H]1O)[C@@H](O)CO` it was “inactive”.
`COc1ccc2cc3[n+](cc2c1OC)CCc1cc2c(cc1-3)OCO2`: the activity, negative = inhibition was -19.4% [at 25.6 µM] (inactive).
For the compound `O=S(=O)(O)c1ccc(N=Nc2ccccc2)cc1`, the activity, negative = inhibition was 6.93% [at 11.4 µM] (inactive).
As to `NC(=O)c1ccc(NC(=O)C2CCCO2)cc1` (stereo not drawn), the AC50 entry was “inactive”.
The same measure, in the same setting: for `N=C(N)c1ccc(N=Nc2c(O)ccc3c2[nH]c2ccccc23)cc1` the value was 1260 nM (active); for `CC(=O)Nc1cccc(N2C(=O)CCC2=O)c1`, “inactive”.
The same measure, in the same setting: in the case of `CCC(C)NS(=O)(=O)c1ccc(OCC(=O)NCC2CCCO2)cc1` (stereo not drawn) it was “inactive”; in that of `CCCn1cnc2c(SCc3ccc(Cl)cc3)nc(N)nc21`, 501 nM (active).
Same read-out and setting: for `CCCCNS(=O)(=O)c1ccc(OC)c(Cl)c1Cl` the value was 794 nM (active); for `C=CCOC(=O)/C(=C\c1cccc2ccccc12)NC(=O)c1ccccc1`, 398 nM (active).
With `CC1CCCC(NC(=O)C2CCN(S(=O)(=O)N3CCOCC3)CC2)C1C` (stereo not drawn), the AC50 result is “inactive”.
Take `CC(=O)O[C@H]1C2=CO[C@H](C)[C@H]3[C@H]4C5=C([C@H](O)[C@H]6O[C@@H]6C5=O)[C@H](O[C@H]4C)[C@@]23C(=O)[C@H]2O[C@@H]21`: the activity, negative = inhibition was 11.4% [at 11.4 µM] (inactive).
